Source: the supplement of paper PMC6555819

Legend:
Assay in all cases: PBM binding z-score (relative to random genomic background probes); higher = stronger binding; sequences stand for … in GC…GCGATTGACAGCGTAGAATGAAGG
[1] = test system: RARb homodimer (NR concentration 270 nM)
Summary of the method: (§1)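 Binding buffer was PBS pH 7.4 with 2% milk, 0.02% Triton X-100, 1 mM DTT, 0.2 mg/mL BSA and 0.4 mg/ml salmon testes DNA. In it, ligand-free nuclear receptor dimers were incubated 1 h on custom Agilent 4×180K protein-binding microarrays carrying double-stranded probes. Antibodies against each partner (one per run) detected binding, and z-scores were calculated against random background probes after regression normalization of scanned fluorescence.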

[2] = test system: RARg:RXRa (NR concentration 270 nM, RXRa partner concentration 90 nM)
Summary of the method: as §1

[3] = test system: RARg homodimer (NR concentration 270 nM)
Summary of the method: as §1

[4] = test system: RXRa DBDmut IVT, anti-RXR (DBD mutation: RXRa K156A/R161A, NR concentration 90 nM)
Summary of the method: as §1

[5] = test system: RXRa homodimer (NR concentration 180 nM)
Summary of the method: as §1

[6] = test system: THRa:RXRa (NR concentration 90 nM, RXRa partner concentration 90 nM)
Summary of the method: as §1

[7] = test system: THRa homodimer (NR concentration 90 nM)
Summary of the method: as §1

[8] = test system: VDR homodimer (NR concentration 270 nM)
Summary of the method: as §1

Sequence | PBM binding z-score [1] | PBM binding z-score [2] | PBM binding z-score [3] | PBM binding z-score [4] | PBM binding z-score [5] | PBM binding z-score [6] | PBM binding z-score [7] | PBM binding z-score [8]
TAGCCGAGGTCATGCGGGCCAGTATAGTGTCGGC | 4.39 | 6.21 | 5.83 | 3.81 | 6.86 | 4.36 | 2.99 | 4.62
CAAACTAGGTCAAAGGTCAAAGGCGAGCCAACCA | 5.32 | 9.06 | 7.75 | 3.02 | 10.4 | 4.91 | 1.64 | 3
AGCGAAAGGTCGTGAGGTGAGTATACAGAAAGGC | 3.19 | 4.63 | 3.87 | 0.985 | 5.33 | 3.46 | 1.27 | 0.74
CAAACTAGGTCACGAACGGTCAAAGTCGAATGAC | 4.43 | 5.69 | 6.24 | 1.66 | 4.56 | 4.08 | 1.74 | 1.44
GCGACTGTGGCATCAGCAGGTTACCATAACTTAA | 0.205 | -0.1 | -0.291 | -0.209 | 0.187 | 0.277 | 0.0891 | -0.501
CCTGCTAGGTCAATGGTCGGCTAAAGCAGCTCGC | 2.9 | 3.87 | 4.16 | 1.74 | 1.88 | 2.42 | 0.749 | 0.149
CAAACTAGGTTACAGAGGTCAAAGTCCGTGCGTA | 4.97 | 6.01 | 5.51 | 2.53 | 7.1 | 4.14 | 2.24 | 5.09
CCTACTGGGCCATCAGGCCATTGATATCAACGTT | 0.414 | -0.00329 | 0.297 | -0.604 | -0.42 | 0.561 | 0.656 | -0.112
CCTTACGGGTCACCCCAGGTTATAGCATCGGAGT | 3.53 | 5.05 | 4.77 | 0.177 | 5.34 | 5.16 | 1.21 | 1.41
CGAACTAGGTCATTGACTGGACAGTGAATAGTAA | 2.56 | 3.72 | 4.26 | 2.1 | 2.58 | 2.25 | 0.595 | 0.943
CCTCGGAGGACAACAGGAGGTCAGAACTGCCAGA | 3.33 | 3.23 | 3.05 | 0.497 | 1.81 | 2.59 | 0.726 | 0.781
TGTCAAAGTTCAGAGGTAACGTAAGTATCCACAC | 3.02 | 4.64 | 4.84 | 3.01 | 4.22 | 2.53 | 0.262 | 2.11
ATCTCTTGGTAAAAGTTCAGTGAATCCCGAGGAT | 2.43 | 1.43 | 1.95 | 0.705 | 1.02 | 0.75 | 0.436 | 1.86
TCTTTTAGATCAAGCAGGTTAAGAAAGCCTGAGT | 0.0271 | 0.216 | 0.212 | 1.19 | 0.49 | 0.401 | -0.436 | 0.0126
CGAACGATGGCATGAGTTGATAGCAAATGCCGAT | -0.482 | -0.189 | -0.00968 | 0.0712 | 0.135 | -0.2 | -0.806 | 0.233
GCGACGGGGGCAAAGCAGGTTACCATAAGGTTGG | 2.24 | 3.47 | 3.11 | 2.62 | 2.73 | 4.56 | 1.23 | 2.8
TGAATGAGGTTAAAGATCAGTGAACGTGGCGTCG | 0.903 | 2.48 | 1.37 | 1.33 | 3.74 | 2.58 | 0.429 | 0.435
CCGACTGGGGCATTAGGTTACCATAAGCCAGCCC | 0.851 | 0.715 | 0.58 | -0.386 | 0.21 | 0.535 | 0.0828 | -0.601
GGAACGAGGGGAAGTTGATAGCAGAGTTTGATGG | 0.255 | -0.0496 | -0.0365 | 0.431 | 0.0141 | -0.105 | 0.182 | 0.565

Sequence | PBM binding z-score [1] | PBM binding z-score [2] | PBM binding z-score [3] | PBM binding z-score [4] | PBM binding z-score [5] | PBM binding z-score [6] | PBM binding z-score [7] | PBM binding z-score [8]
TCGAGTCGGTTAGTCGGGGCATTCAGCCAACATA | -0.0359 | -0.443 | -0.657 | 0.05 | -0.48 | 0.291 | -0.232 | 0.101
GCTAGCAGGCCAGTTGGGTCACTCAATGACGGGC | 1.76 | 0.797 | 0.963 | -1.01 | 0.522 | 1.45 | 0.0151 | -0.361
ATCGAAAGGTCGAGGAGAGTATAGAGAAAGGGAA | 2.25 | 4.13 | 3.86 | 0.539 | 4.21 | 1.94 | -0.151 | 0.103
ACAGACAGGTGAGTGAACGTAACTCAGCTGGACG | -0.371 | -0.0638 | 0.417 | -0.336 | 0.275 | -0.437 | -0.967 | -0.683
CCTAGCAGACCAGGGTCACTCAAGCATTTCGCTT | 2.68 | 2.86 | 1.84 | 0.63 | 3.24 | 2.75 | 0.798 | 1.37
ATCTCTAGGTAAAAGTACAGTGAATCCCGAGGAT | -0.337 | 0.567 | 0.702 | -0.00884 | 0.199 | 0.284 | 0.0784 | 0.123
TCTGCTAGGTCAGTTGGTCACCTAACGAGCTGCC | 2.87 | 2.97 | 3.79 | 0.479 | 1.15 | 1.88 | 0.86 | -0.466
GCTTACGGGTCAAAGGTTATTGCATGAATAGAAT | 3.23 | 6.79 | 4.49 | 2.83 | 9.29 | 3.78 | 0.27 | 1.81
CCAGACAGGTGAAAGGTAAGTCAGTCTGGTACGC | 0.843 | 1.2 | 0.478 | 0.066 | 1.68 | 0.828 | 0.0448 | 0.0335
CGAACTAGGTCATTGACGGGACAGTGAATAGTAA | 2.6 | 4.41 | 4.35 | 2.41 | 2.61 | 2.63 | 0.664 | 0.927
GTACCAAGGTGCATAGGTCGTTGATGAGTAGGCG | 0.393 | 0.769 | 0.407 | 0.546 | 1.3 | 0.111 | -0.427 | 0.968
TCTAGCAGGCCAGAGAGTCACTCAAGAGGTACGG | -0.56 | -0.0784 | -0.0814 | -0.229 | 0.33 | -0.304 | -1.31 | -0.865
GCTCGGAGGACATGGTCAGAGCTTTGTCCGTAGA | 0.143 | -0.271 | 0.158 | -0.383 | -0.444 | 0.524 | -0.306 | -0.849
GAAACGAGGGCAAGTTGATAGCAGAGTTTGATGG | 1.68 | 1.6 | 1.94 | 2.43 | 1.02 | 1.41 | 0.0214 | 1.97
TCTTGTAGATCAGCACGTTAAGAAAGCTGGCCAA | -0.823 | -0.246 | -0.479 | 0.626 | -0.185 | -0.261 | -0.422 | -0.0275
CGAACTAGGTCATTCAGGACAGTGAATACATTGA | 2.72 | 3.7 | 4.69 | 2.77 | 2.8 | 3.63 | 2.13 | 2.27
ATCTCTAGCTAACAAGTTCAGTGAAAGAGAGGAC | 1.31 | 0.734 | 0.987 | 0.511 | 0.529 | 1 | 0.651 | 2.47
TTACCTAGGTGAAGGTCGTTGATCCCTCTGTAGA | 1.21 | 0.824 | 0.525 | -0.143 | 1.29 | 1.9 | 0.379 | 0.61
AGTCAAAGTTCATTTAGGTAACGTAAGATATGCT | 3.77 | 5.03 | 5.39 | 4.96 | 4.35 | 3.29 | 1.03 | 5.45

Sequence | PBM binding z-score [1] | PBM binding z-score [2] | PBM binding z-score [3] | PBM binding z-score [4] | PBM binding z-score [5] | PBM binding z-score [6] | PBM binding z-score [7] | PBM binding z-score [8]
ATCTCTAGGTAGAGTTCAGTGAAAGATCGATAGA | 1.89 | 1.61 | 1.55 | 2.18 | 1.3 | 0.946 | -0.259 | 3.41
CCGACTGGGGCATAAGGTTAGCATAAGCCAGCCC | 1.26 | 0.672 | 0.69 | -0.721 | 0.224 | 1.01 | 0.298 | -0.543
CCTACTTGGCCAAGGTCATTGATCAGTCAAAGCA | 3.78 | 4.01 | 3.47 | 2.56 | 3.83 | 3.82 | 3.07 | 3.62
TCATATAGGTAAAGGTGAACGTCGAACGATATGA | 1.73 | 1.71 | 1.52 | 0.894 | 2.17 | 1.5 | -0.0395 | -0.239
CCTGACGGGTCACTCCAGGTTATAGCATCGGAGT | 2.89 | 3.82 | 3.7 | 1.04 | 3.59 | 5.04 | 0.311 | 1.27
CCTATTAGTTGAGCATAAGGGCAACCGAAGCTCG | 1.42 | 0.728 | 0.652 | 0.381 | 0.162 | 1.58 | 0.923 | 0.43
ACTTACGGGACAACGAGGTTATAGCACGCGTATA | 1.17 | 0.768 | 1.24 | 0.749 | 1.03 | 1.69 | 0.953 | 1.94
TCACATAGGTAAAAGGTGAAAGTCGGTGTGGTAA | 1.98 | 2.02 | 0.992 | 1.3 | 3.3 | 1.72 | 0.0653 | -0.0676
CCTAGTTGGTCAAGGTCACACTCGCTATAGGTAC | 4.05 | 4.19 | 4.5 | 2.44 | 3.96 | 3.92 | 4.03 | 3.42
ACAGACAGGTGAGTGTAGGTAACTCAGCTGGACG | -0.178 | 0.259 | 0.401 | -0.328 | 0.232 | 1.33 | -0.572 | -0.361
ATCGAAAGGTCGTGAGGAGAGTATACAGAAAGGC | 2.56 | 4.52 | 4.04 | 1.59 | 5.22 | 2.7 | 0.251 | 0.69
CGGCCAAGGTCAAGGTCAGTGAAAGAGACTCGAA | 5.16 | 6.85 | 7.69 | 3.48 | 6.81 | 4.33 | 2.89 | 2.95
TAGCCTAGGTCAGATCGCGCCAGTATACGCTATA | 1.68 | 2.64 | 3.2 | -0.216 | 1.22 | 1.61 | 0.165 | -0.0657
GCAGACAGATGAAACGCAGGTAACTCAGGGTGGC | -0.914 | -0.366 | -0.316 | -0.516 | -0.162 | 0.473 | -1.03 | -0.594
CCGACTGGGACAGAAAGGTTACCATACCATCCGG | 2.12 | 1.37 | 0.963 | -0.641 | 1.61 | 1.19 | -0.195 | -0.17
ATCGAAAGATCGTGAGGTGAGTATACAGAAAGGC | -0.106 | 0.546 | 0.519 | -0.575 | 0.649 | 1.73 | 0.91 | -0.449
ATCTCTAGGTCACAAGTTCAGTGAAAGAGAGGAC | 4.24 | 5.58 | 6.02 | 2.17 | 4.04 | 3.4 | 2.36 | 3.53
CCAGACAGGTGAAAGGTAAATCAGTCTGGTACGC | 0.653 | 1.04 | 0.721 | -0.121 | 1.85 | 0.832 | -0.308 | 0.0909
